Here are results for four molecules from PubChem BioAssay (EPA / NIEHS).

For orientation: AC50 means the concentration at which the activity in the assay is half-maximal.

Test [1] can be described thus: CCTE_Shafer_MEA_dev_per_network_spike_spike_number_mean: CCTE's Neural Network Formation Assay for Mean Number of Spikes in a Network Spike, Shafer Lab (AID 2284053). The method, boiled down: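 First, rat cortical cells (1.5 x 10^5/well) were seeded onto MEA wells; second, dosing began at plating and was refreshed on DIV 5 and 9; finally, network-spike spike counts across DIV 5–12 were summarized as AUC.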

Test [2] can be described thus: CCTE_Shafer_MEA_dev_per_network_spike_spike_percent: CCTE's Neural Network Formation Assay for Percent of Spikes in a Network Spike, Shafer Lab (AID 2284054). Put shortly: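 Rat primary cortical cultures, 1.5 x 10^5 cells/well on MEA. Continuous compound exposure d0–12, medium/compound renewed DIV 5, 9. Network-spike spike % (0.05 s peak window), AUC over 4 recordings, DMSO baseline.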

Test [3] is described as follows: CCTE_Shafer_MEA_dev_LDH: CCTE's Lactate Dehydrogenase Assay for Cytotoxicity in the Neural Network Formation Assay, Shafer Lab (AID 2284068; active = hit-call score of the fitted dose curve at least 0.9, where 1 is the maximum;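 note: exposure for twelve days from plating with re-dosing on DIV 5 and 9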). The method, boiled down:
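Developing rat cortical networks on MEA plates are exposed to compound for 12 days from plating. LDH activity is measured spectrophotometrically, with DMSO as baseline.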

Test [4] can be described thus: IUF_NPC1b_proliferation_BrdU_72hr: Leibniz Research Institute for Environmental Medicine (IUF) 72-hour Neural Progenitor Cell Bromodeoxyuridine (BrdU) Proliferation Assay (NPC1b) (AID 2284207). Put shortly: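 Proliferation of primary human neural progenitor cells: 72 h compound treatment at 37C, 5% CO2, pH 7.2-7.6, in EGF/FGF-containing medium. Readout is BrdU uptake (last 16 h) by chemiluminescent ELISA, normalised to DMSO.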

Test [5] is described as follows: IUF_NPC1a_proliferation_area_72hr: Leibniz Research Institute for Environmental Medicine (IUF) 72-hour Neural Progenitor Cell Proliferation Area Assay (NPC1a) (AID 2284208). The method, boiled down:
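Single 0.25–0.35 mm human fetal neural progenitor spheres in proliferation medium with EGF and FGF, exposed 72 h from plating without renewal at 37C, pH 7.2-7.6. Sphere area growth measured by automated phase-contrast imaging, relative to DMSO.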

Test [6] is described as follows: IUF_NPC1_viability_72hr: Viability Assessment at 72 hours in the Leibniz Research Institute for Environmental Medicine (IUF) Neural Progenitor Cell Proliferation Assay (NPC1) (AID 2284209). Put shortly: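 Single spheres (0.25-0.35 mm) of human fetal cortex-derived neural progenitor cells were grown in proliferation medium with EGF and FGF at 37C and 5% CO2. They were exposed for 72 h without renewal, and viability was read by alamar blue resorufin fluorescence.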

Test [7] can be described thus: CCTE_Mundy_HCI_Cortical_Synap_Neur_Matur_NeuriteSpotCountPerNeuriteLength: CCTE's Synaptogenesis and Neurite Maturation Assay in rat cortical cells for Neurite Spot Count per Neurite Length, Mundy Lab (AID 2284210). The method, boiled down:
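Primary rat cortical neurons, compound exposure DIV 7–12, 288.33 h endpoint. Hoechst, anti-MAP2 and anti-synaptophysin labelling; neurite-associated puncta per neurite length scored by automated imaging relative to DMSO controls.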

A short description of test [8]: CCTE_Mundy_HCI_Cortical_Synap_Neur_Matur_BPCount: CCTE's Synaptogenesis and Neurite Maturation Assay in rat cortical cells for Branch Point Count, Mundy Lab (AID 2284211). The method, boiled down: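 Rat primary cortical cultures, AraC added DIV 5; chemicals dosed DIV 7 through DIV 12. Fixed cells stained for MAP2, synaptophysin and Hoechst; neurite branch points counted by automated high-content imaging, fitted relative to DMSO.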

The nature of test [9]: CCTE_Mundy_HCI_Cortical_NOG_NeuriteCount: CCTE's Neurite Outgrowth Assay in rat cortical cells for Neurite Count, Mundy Lab (AID 2284212).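 Note: cells fixed about two days after chemical exposure began.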 The method, boiled down: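 Neurite number per cell from high-content imaging of betaIII-tubulin immunostaining, with Hoechst nuclear counterstain.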
Test [10] can be described thus: CCTE_Mundy_HCI_Cortical_NOG_NeuriteLength: CCTE's Neurite Outgrowth Assay in rat cortical cells for Neurite Length, Mundy Lab (AID 2284213). Put shortly:
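Neurite length was read by high-content imaging of βIII-tubulin-labelled neurites in rat primary cortical cultures. Activity was fitted relative to DMSO.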

Test [11] in a line: CCTE_Mundy_HCI_Cortical_Synap_Neur_Matur_NeuriteLength: CCTE's Synaptogenesis and Neurite Maturation Assay in rat cortical cells for Neurite Length, Mundy Lab (AID 2284214). Put shortly:
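Rat primary cortical cultures, AraC added DIV 5, dosed DIV 7 through DIV 12 […]. Fixed, MAP2/synaptophysin immunostained with Hoechst; neurite length by high-content imaging, fitted in positive direction versus DMSO.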

A short description of test [12]: CCTE_Mundy_HCI_Cortical_Synap_Neur_Matur_NeuriteSpotCountPerNeuron: CCTE's Synaptogenesis and Neurite Maturation Assay in rat cortical cells for Neurite Spot Count per Neuron Count, Mundy Lab (AID 2284215). The method, boiled down: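 Rat primary cortical cultures given AraC at DIV 5, dosed from DIV 7 to DIV 12 with media change. Fixed, stained for MAP2, synaptophysin and Hoechst; neurite-associated synaptophysin puncta per neuron quantified by high-content imaging versus DMSO.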

Test [13] is described as follows: CCTE_Mundy_HCI_Cortical_Synap_Neur_Matur_SynapseCount: CCTE's Synaptogenesis and Neurite Maturation Assay in rat cortical cells for Synapse Count, Mundy Lab (AID 2284218). The method, boiled down: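 Rat primary cortical cultures, AraC at DIV 5, chemical dosing DIV 7 to DIV 12 (288.33 h). Fixed cells stained for MAP2, synaptophysin and Hoechst; synapses per neuron counted by high-content imaging, loss of signal versus DMSO.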

A short description of test [14]: CCTE_Mundy_HCI_Cortical_Synap_Neur_Matur_NeuriteCount: CCTE's Synaptogenesis and Neurite Maturation Assay in rat cortical cells for Neurite Count, Mundy Lab (AID 2284222).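 Note: exposure from day 7 to day 12 in vitro with readout at day 12.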 The method, boiled down:
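In this multiplexed morphology readout, rat primary cortical neurons are fixed at DIV 12 following dosing at DIV 7 and stained for MAP2, synaptophysin and nuclei. High-content image analysis yields neurite count.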

Test [15] can be described thus: CCTE_Mundy_HCI_Cortical_NOG_BPCount: CCTE's Neurite Outgrowth Assay in rat cortical cells for Branch Point Count, Mundy Lab (AID 2284237). Put shortly: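 Measured 50.33 h after dosing, this morphology endpoint uses rat primary cortical cultures labelled for betaIII-tubulin. Branch points are quantified by high-content imaging, with DMSO as negative control and baseline.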

The nature of test [16]: CCTE_Mundy_HCI_hNP1_Casp3_7: CCTE's Caspase-Glo 3/7 Assay in human neuroprogenitor cells for Apoptosis, Mundy Lab (AID 2284240). Put shortly: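 Apoptosis is scored by activated caspase-3/7 luminescence in WA09-derived neural progenitor cells, measured 26.5 h after chemical dosing. Values represent gain of signal relative to DMSO vehicle.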
A short description of test [17]: IUF_NPC2c_oligodendrocyte_migration_120hr: Leibniz Research Institute for Environmental Medicine (IUF) 120-hour Neural Progenitor Cell Migration Assay for Oligodendrocyte Migration (NPC2c) (AID 2284297).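 Note: O4-positive oligodendrocyte migration distance divided by radial glia migration distance.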 Put shortly: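 Human fetal neural progenitor spheres (0.3 mm) are plated on poly-D-lysine/laminin in N2 differentiation medium and exposed for 120 h, with half-medium renewal at day 3. Oligodendrocyte (O4+) migration distance comes from ICC imaging, normalised to radial glia migration.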

Test [18] in a line: IUF_NPC2a_radial_glia_migration_120hr: Leibniz Research Institute for Environmental Medicine (IUF) 120-hour Neural Progenitor Cell Migration Assay for Radial Glia Migration (NPC2a) (AID 2284298). The method, boiled down: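 Human fetal-cortex neural progenitor spheres (0.3 mm) plated on poly-D-lysine/laminin in N2 differentiation medium, exposed 120 h at 37C with half-medium renewal at day 3. Radial glia migration distance (um) measured from Hoechst-stained nuclei images; DMSO baseline.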

The nature of test [19]: IUF_NPC2a_radial_glia_migration_72hr: Leibniz Research Institute for Environmental Medicine (IUF) 72-hour Neural Progenitor Cell Migration Assay for Radial Glia Migration (NPC2a) (AID 2284299). Put shortly: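 Human fetal neural progenitor spheres (0.3 mm) plated on poly-D-lysine/laminin in N2 differentiation medium and exposed from day 0 at 7 concentrations; radial glia migration distance from sphere edge measured at 72 h on brightfield images, mean of four directions, vs DMSO.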

Test [20] can be described thus: IUF_NPC2b_neuronal_migration_120hr: Leibniz Research Institute for Environmental Medicine (IUF) 120-hour Neural Progenitor Cell Migration Assay for Neuron Migration (NPC2b) (AID 2284300). The method, boiled down:
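0.3 mm hNPC spheres on poly-D-lysine/laminin in N2 differentiation medium exposed 120 h, half-medium refresh day 3; 7 concentrations, DMSO max 0.1%. Neuron (TUBB3) distance from sphere core by ICC imaging, normalised to radial glia migration.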

Results filed as inconclusive are left out. Active and inactive are the calls of the source. Rule for the calls, unless noted: active = hit-call score of the fitted dose curve at least 0.9, where 1 is the maximum; inactive = score below 0.9.

As for `CN(C)CCC(c1ccc(Cl)cc1)c1ccccn1` (stereo not given), the call in test [1], in test [2], in test [3], in test [4], in test [5] and in [6] was inactive. The call in test [7], in [8], in test [9], in test [10], in test [11] and in test [12] was inactive. Moreover, the molecule was called inactive in test [13], in [14], in test [15], in [16], in [17] and in [18]. In addition, the molecule was classed as inactive in test [19] and in [20].

Regarding `Oc1cccc2ccccc12`, the outcome in [4], in [5], in test [17], in test [18], in [19] and in test [20] was inactive. The AC50 in test [6] is 2440 nM (active).

Regarding `NC(N)=Nc1nc(CSCCC(N)=NS(N)(=O)=O)cs1`, the molecule was classed as inactive in [1], in [2], in test [3], in test [4], in test [5] and in test [6]. Further, the result in test [7], in test [8], in [9], in test [10], in [11] and in [12] was inactive. Besides, the call in test [13], in test [14], in test [15], in [16], in test [17] and in test [18] was inactive. Further, the molecule was classed as inactive in test [19] and in test [20].

For `CC1(C)S[C@@H]2[C@H](NC(=O)[C@H](N)c3ccccc3)C(=O)N2[C@H]1C(=O)O`, the molecule was called inactive in test [1], in [2], in [3], in test [7], in [8] and in [9]. Moreover, the outcome in [10], in test [11], in test [12], in [13], in test [14] and in test [15] was inactive. The result in [16] was inactive.
